Screening results (PubChem BioAssay)
A selection: hits, their analogues and other compounds. The true share with any hit is near 1.8%.
PP1 counter: blocks human PP1-alpha phosphatase, a PP5 counter-screen. P62136. purified PP1alpha, OMFP fluorescence. inhibition, % at 6.7 µM. hit rate 0.9% among 320,000. AID 2235;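 active = inhibition above the mean inhibition of all tested compounds plus 3 SD, computed separately for each screening campaign, cut at about 15% in these data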
PME-1 primary: PME-1 (human) inhibition | recombinant PME-1, FP-Rh probe fluorescence polarization | inhibition, % at 5.9 µM | hit rate 0.53% among 320,000;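 active = inhibition above the campaign mean of all compounds plus 3 SD, cut at about 26% in these data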;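 note: competitive labeling of PME-1 active site by serine hydrolase directed probe; 0% = PME-1 with DMSO and 100% = wells lacking PME-1 enzyme; inhibitors block probe labeling so polarization falls and inhibition rises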
LYPLA1 counter: counter-screen for PME1 inhibitors: inhibitors of human LYPLA1. O75608. recombinant LYPLA1, FP-Rh probe fluorescence polarization. hit rate 0.16% among 320,000. AID 2174. inhibition, % at 5.9 µM;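 active = inhibition above the mean of all tested compounds plus 3 SD, set per campaign, cut at about 14% in these data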;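 note: inhibitors block serine hydrolase probe labeling of LYPLA1 so polarization falls; 0% = enzyme with DMSO and 100% = wells lacking LYPLA1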
LYPLA2 inh: counter-screen for PME1 inhibitors: inhibitors of human LYPLA2; inhibition, % at 5.9 µM; recombinant LYPLA2, FP-Rh probe fluorescence polarization; O95372; hit rate 0.38% among 320,000; AID 2177;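 active = inhibition above the screen-wide mean plus 3 SD, limit set per campaign, cut at about 26% in these data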;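 note: 0% = LYPLA2 with DMSO and 100% = wells lacking LYPLA2 enzyme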
Fam108B counter: Fam108B inhibition, counter-screen for RBBP9 inhibitors. recombinant Fam108B, FP-Rh probe fluorescence polarization. inhibition, % at 9.51 µM. hit rate 0.33% among 300,000. AID 1947;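 active = inhibition above the screen mean inhibition plus 3 SD, computed separately per campaign, cut at about 18% in these data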;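 note: inhibitors lower polarization as less probe binds the enzyme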
PP5 primary: blocks human protein phosphatase 5 activity. AID 1987. hit rate 0.18% among 320,000. inhibition, % at 6.7 µM. purified PP5c, OMFP substrate fluorescence. P53041;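 active = inhibition above the campaign's mean inhibition across all tested compounds plus 3 SD, cut at about 9.5% in these data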;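 note: 0% = DMSO only and 100% = 100 µM cantharidin control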
Target sequence (P53041 whole entry, looked up): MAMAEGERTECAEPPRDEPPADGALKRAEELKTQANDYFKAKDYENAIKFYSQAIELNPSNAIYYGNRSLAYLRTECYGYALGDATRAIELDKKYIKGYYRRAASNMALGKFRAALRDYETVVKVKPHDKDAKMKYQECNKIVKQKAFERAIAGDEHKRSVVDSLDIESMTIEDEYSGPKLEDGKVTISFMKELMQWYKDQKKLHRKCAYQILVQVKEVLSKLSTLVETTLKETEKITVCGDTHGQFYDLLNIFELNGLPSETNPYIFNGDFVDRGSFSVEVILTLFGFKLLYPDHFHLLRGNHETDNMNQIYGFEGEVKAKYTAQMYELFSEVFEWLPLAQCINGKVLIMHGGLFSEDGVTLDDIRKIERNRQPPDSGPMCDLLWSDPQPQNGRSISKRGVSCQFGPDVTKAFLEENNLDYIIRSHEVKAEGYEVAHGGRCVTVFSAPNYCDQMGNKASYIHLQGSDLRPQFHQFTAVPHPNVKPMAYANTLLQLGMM
LYPLA2 conf: counter-screen for PME1 inhibitors: confirmation of human LYPLA2 inhibitors; shares compounds with LYPLA2 inh; recombinant LYPLA2, FP-Rh probe fluorescence polarization; inhibition, % at 5.9 µM; hit rate 72% among 1,100; AID 2232;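 active = mean inhibition across replicates above the hit cutoff set in the primary screen, cut at about 26% in these data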;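 note: blocked labeling of the enzyme by serine hydrolase FP-Rh probe lowers polarization; 0% = enzyme with DMSO and 100% = wells lacking LYPLA2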
LYPLA2 gel ABPP: blocks human acyl-protein thioesterase 2 in gel ABPP; rhLYPLA2 in mouse brain proteome, gel ABPP FP-Rh; AID 652029; inhibition, % at 20 µM; shares compounds with LYPLA2 inh; hit rate 30% among 150;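 active = inhibition of LYPLA2 enzyme probe labeling above about 50%, limit read from the data; inactive = inhibition below that limit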;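 note: loss of FP-Rh probe labeling of the LYPLA2 gel band measured as band density; 0% = DMSO only control band and 100% = blank gel background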
Starred values were filed as active, the others as inactive; · = no result shown.

SMILES	PP1 counter	PME-1 primary	LYPLA1 counter	LYPLA2 inh	Fam108B counter	PP5 primary	LYPLA2 conf	others
COc1ccc(C(=O)ON=C2CCN(c3ccc([N+](=O)[O-])cc3)CC2)cc1	-2	6	8	35*	-1	4	39*
CN1CCN(C(=O)c2ccc(CSc3nc4ccncc4n3Cc3ccc(F)cc3)cc2)CC1	5	0	2	4	-3	0	·
Cc1ccc(C(=O)N2CCN(c3ccc(NC(=O)c4cccnc4Cl)cc3)CC2)cc1	-1	-1	5	49*	1	3	57*	LYPLA2 gel ABPP=38
O=C(CNC(=O)c1ccc2ccccc2c1)NCc1ccc(F)cc1	1	-1	0	-7	1	2	·
COc1cccc(/C=C2/NC(=O)N(CC(=O)Nc3ccc(C)cc3)C2=O)c1OCc1cccc(C(=O)O)c1	-2	8	0	2	-1	1	·
c1ccc(-c2csc(Nc3cccnc3)n2)nc1	-2	-4	0	-6	-3	4	·
CN(C(=O)c1ccc(NC(=O)Cc2cccc(NC(=O)C3CCN(C(=O)C4CCCC4)CC3)c2)cc1)C1CCCC1	-2	-2	3	32*	·	3	-5
Cc1ccc(S(=O)(=O)N2CCN(Cc3cc(=O)n4ccccc4n3)CC2)c(C)c1	2	4	-2	6	·	3	·
Cc1ccc(CC(=O)N2CCN(c3ccc([N+](=O)[O-])cc3)CC2)cc1	-5	-4	3	17	0	4	·
COc1ccccc1C(=O)NC(CCSC)C(=O)NCC(c1cccs1)N1CCOCC1 (stereo unspecified)	-5	-5	3	5	1	1	·
Cc1ccc(C(=O)C2=C(O)C(=O)N(Cc3cccnc3)C2c2cccc([N+](=O)[O-])c2)o1 (stereo unspecified)	-1	-4	3	3	0	3	·
COc1cc(NC(=O)C2CC(=O)N(CCc3ccc(F)cc3)C2)cc(OC)c1OC (stereo unspecified)	0	-1	4	3	3	-1	·
COc1ccc(NC(=O)CSc2nnc(C)c3ccccc23)cc1	-1	4	2	32*	1	1	1
Nc1cccc(Oc2ccc([N+](=O)[O-])cc2)c1	-1	-5	3	32*	-7	0	35*
N#Cc1ccc(CN2CCN(CC(=O)NCCc3ccc(Cl)cc3Cl)CC2)cc1	3	7	-1	27*	6	-1	17
Cn1ncc(Cl)c1C(=O)NCC1CCCO1 (stereo unspecified)	2	-4	-1	-2	-2	1	·
O=C(c1cc(-c2cccs2)on1)N1CCN(c2ccc(F)cc2)CC1	0	-1	6	28*	1	1	27*
CC12CCC(=O)N1C(C(=O)NNC(=O)c1cccc(Cl)c1)CS2 (stereo unspecified)	-5	4	0	35*	-2	-1	6
CC(=O)c1ccc(N2CCN(c3ccc(C(F)(F)F)cn3)CC2)cc1	6	7	1	46*	0	1	42*
CC1=NOC(=O)/C1=C\c1ccc(-c2cc(Cl)ccc2Cl)o1	-1	-5	-5	0	6	-1	·
O=C(COc1ccccc1[N+](=O)[O-])Nc1ccc(N2CCN(C(=O)c3cccs3)CC2)cc1	-3	7	10	46*	4	4	48*
CCCn1c(C)cc(C(=O)COc2ccc(C)nc2[N+](=O)[O-])c1C	3	0	-4	30*	4	3	21
CCOC(=O)CSc1nnc(CSc2nc3sc4c(c3c(=O)[nH]2)CCC4)n1-c1ccccc1	-1	0	6	57*	10	0	51*
Cc1c(NC(=O)/C=C/c2cn(-c3ccccc3)nc2-c2ccc(F)cc2)c(=O)n(-c2ccccc2)n1C	-9	-6	-8	31*	-7	3	30*
COc1ccc(C)cc1S(=O)(=O)NC(C)c1cnn(-c2ccccn2)c1C (stereo unspecified)	4	4	4	14	0	-1	·
SMILES	PP1 counter	PME-1 primary	LYPLA1 counter	LYPLA2 inh	Fam108B counter	PP5 primary	LYPLA2 conf	others
COc1cc(C(=O)OCC(=O)Nc2ccccc2C(=O)NC2CC2)c([N+](=O)[O-])cc1OC	-4	7	2	6	·	1	·
CCOC(=O)C1(CCOc2ccccc2)CCN(Cc2ccc3nonc3c2)CC1	-2	-2	4	31*	-1	-1	28*
COc1ccc(-c2cc(C(=O)N3CCCC3)no2)cc1OC	-3	-3	3	0	0	2	·
O=C(OCCOc1cccc(Cl)c1)c1cc(S(=O)(=O)N2CCCCC2)ccc1N1CCOCC1	4	1	13	53*	-1	3	58*
N#CC1(C#N)C(c2ccccc2)OC23CCCCC2C1(C#N)C(=N)O3 (stereo unspecified)	0	9	9	4	16	-2	·
Cc1ccoc1C(=O)N1CCN(C(=O)c2occc2C)CC1	-9	-1	-2	2	-6	-2	·
CCOc1ccc(CCNC(=O)CN(C)S(=O)(=O)c2cccs2)cc1OCC	-3	3	0	-3	4	-1	·
C/C(=N\NC1=NCCN1)c1ccc(N)c([N+](=O)[O-])c1	-4	-5	-3	-5	3	2	·
O=C1CCCC(=O)N1c1ccc(N2CCN(c3ccc([N+](=O)[O-])cc3)CC2)c([N+](=O)[O-])c1	5	6	9	43*	0	0	43*
COc1ccc(C(=O)CCC(=O)N2CCN(c3ccc([N+](=O)[O-])cc3)CC2)cc1	16*	-1	0	29*	1	0	19
Cc1cc(C)n(C(C)CC(=O)Nc2ccc3c(c2)OCCO3)n1 (stereo unspecified)	4	-3	-2	-6	-5	0	·
CC(C)(C)c1ccc(Cn2nnc3c(=O)[nH]c(C4CCN(C(=O)Cc5cccs5)CC4)nc32)cc1	12	7	-2	27*	1	5	-3
COc1ccc(C(=O)COc2ncnc3cc(Cl)ccc23)cc1	-8	-6	0	27*	0	2	31*
CC(=O)c1ccc(S(=O)(=O)N2CCN(CCOc3ccc(Br)cc3)CC2)cc1	3	1	3	37*	·	3	37*
COC(=O)CCC(=O)OC1(C)C(=O)C2=CN(CCCOC(C)C)C(c3ccc(OC)cc3)=CC2=C(Br)C1=O (stereo unspecified)	13	-4	-4	-3	1	-1	·
CN(C(=O)c1ccc(NC(=O)Cc2ccc(NC(=O)C3CCCN(C(=O)C4CC4)C3)cc2)cc1)C1CC1 (stereo unspecified)	3	-1	3	60*	·	-1	61*	LYPLA2 gel ABPP=45
OCC[C@H]1C[C@@H](O)[C@H](O)[C@]2(OCCc3ccccc32)O1	2	-3	-2	-1	6	2	·
